Test results from PubChem BioAssay.
Several values for one entry are separate records, joined by “and”; a condition that tells them apart may be missing. Identical values can stand only once. Activity calls are given as the source filed them.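 How the source made its calls, unless noted: active means compound that reduces growth-factor-driven endothelial tube area in a mixed cell culture, no cutoff stated; inactive means the rest.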

Legend:
[1] = Wnt pathway potentiators raising nuclear beta-catenin – imaging, WNT3A-conditioned medium, mouse C2C12, NPC library, primary screen (AID 1117326; in the data active means nuclear beta-catenin stimulation mostly above about 4.2%, no sharp cut-off; inactive means mostly below about 10%; further: reference of the scale not given here); conditions: stronger effect = higher value
[2] = stimulators of insulin release from INS-1E, primary screen, cell-based, 5 mM glucose, NPC library (AID 1117329;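 active means compound raises insulin release from rat beta cells at 5 mM glucose, no numeric limit stated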; further: reference of the scale not given here); conditions: rat INS-1E insulin secretion, at 10 µM, stronger effect = higher value
[3] = growth inhibition of GSK3B-pretreated HCT116 cells – cell-based, CellTiter-Glo, 0.2 to 20 µM (AID 1117336;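 active means compounds lowering colon cancer cell viability after pretreatment blocking the GSK3B kinase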); conditions: HCT116 viability after GSK3B inhibitor, at 20 µM, stronger effect = higher value
[4] = inhibition of endothelial tube formation, primary screen, imaging, VEGF stimulated, CD31 staining, tube area, NPC library (AID 1117340); conditions: VEGF-stimulated ADSC/ECFC co-culture, at 10 µM, stronger effect = higher value
[5] = GLP1 release stimulators, primary, NCI-H716, NPC library (AID 1117341;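 active means compound raises GLP1 secretion from the human gut endocrine cells, with no numeric limit stated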; further: reference of the scale not given here); conditions: NCI-H716 cells, at 10 µM, stronger effect = higher value
[6] = HCT116 colon cancer cell growth inhibition, primary screen, CellTiter-Glo luminescence, NPC library (AID 1117342;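 active means compounds that lower survival of HCT116 colon cancer cells in the luminescence readout, no numeric limit stated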); conditions: at 20 µM (top of the series)
[7] = reduced SW480 viability measured with CellTiter-Glo, NPC library, primary (AID 1117343;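 active means compounds that lower viability of the colon cancer cells in the luminescence readout, with no numeric limit stated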); conditions: CellTiter-Glo luminescence; at 20 µM (top of the series)
[8] = NPC library primary testing for decreased DLD-1 cell viability via CellTiter-Glo (AID 1117346;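 active means compounds that lower survival of DLD-1 colon cancer cells in the luminescence readout, no cutoff given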); conditions: DLD-1 viability, CellTiter-Glo luminescence; at 20 µM (top of the series)
[9] = viability loss with induced miR-34 in A549 – imaging, A549 dox-inducible miR-34, nuclei and caspase counts, primary screen (AID 1347080;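 active means compounds whose cell count with miR-34 switched on is under 0.7 times the count with it off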); conditions: A549 miR-34 inducible, Hoechst nuclei count, 48 h
[10] = MELAS cybrid and Rieske KO viability enhancers – cell-based, MELAS cybrids, Rieske KO mouse fibroblasts, CellTiter-Glo, primary screen (AID 1508586;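 active means mean z-score across replicates of 1.96 or higher in either the MELAS or the Rieske mutant cell line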;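 further: z relative to plate mean and SD of compound and empty wells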); conditions: low glucose
[11] = compounds altering viability of human ES cells (AID 493140; call rule not given here;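 further: cells exposed to compounds for four days before counting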); conditions: human embryonic stem cell survival screen; stronger effect = higher value
[12] = P. berghei load reduction in hepatocytes – cell-based, HepG2, luciferase luminescence, HepG2 viability, primary screen (AID 624349; in the data active means parasite load remaining mostly below about 12%, no sharp cut-off; inactive means mostly above about 10%;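 further: 100% = mean of DMSO negative control wells on the same plate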); conditions: P. berghei liver stage in HepG2, luciferase luminescence, concentration not given here; parasite load remaining: stronger effect = lower value; viability: measured here: HepG2 viability without parasites
[13] = molecular target: NAD(+) hydrolase SARM1 (Homo sapiens) (UniProt Q6SZW1); test: blocking NAD cleavage by SARM1 SAM-TIR – cell lysate, NAD-Glo luminescence (AID 1508614;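 active means compound whose remaining NAD level is above about 45 nM, limit read from the data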); conditions: SAM-TIR HEK293T lysate NADase, at 1 µM, stronger effect = higher value
NAD(+) hydrolase SARM1 (Homo sapiens), sequence (Q6SZW1 whole entry, looked up): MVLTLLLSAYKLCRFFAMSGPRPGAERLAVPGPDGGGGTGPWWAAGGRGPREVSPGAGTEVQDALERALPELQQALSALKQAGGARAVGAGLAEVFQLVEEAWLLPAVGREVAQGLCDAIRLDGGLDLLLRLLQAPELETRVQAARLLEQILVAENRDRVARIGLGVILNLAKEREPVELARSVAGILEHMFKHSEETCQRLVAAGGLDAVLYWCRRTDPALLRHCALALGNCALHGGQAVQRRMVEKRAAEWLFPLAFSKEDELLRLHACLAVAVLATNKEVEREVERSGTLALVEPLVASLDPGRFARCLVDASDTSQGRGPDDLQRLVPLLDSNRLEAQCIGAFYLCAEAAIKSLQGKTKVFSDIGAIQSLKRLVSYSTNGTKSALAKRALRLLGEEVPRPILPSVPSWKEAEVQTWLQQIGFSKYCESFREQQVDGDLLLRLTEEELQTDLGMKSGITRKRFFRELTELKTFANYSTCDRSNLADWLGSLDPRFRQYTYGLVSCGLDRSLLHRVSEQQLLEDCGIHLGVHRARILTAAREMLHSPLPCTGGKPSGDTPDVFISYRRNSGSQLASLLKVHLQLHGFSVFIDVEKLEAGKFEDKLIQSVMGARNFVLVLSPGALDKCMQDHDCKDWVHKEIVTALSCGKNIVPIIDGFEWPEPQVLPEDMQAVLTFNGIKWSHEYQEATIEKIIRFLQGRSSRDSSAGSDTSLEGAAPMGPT

[14] = stronger effect = lower value, cell number ratio, induced over uninduced
[15] = measured here: relative caspase fold change +Dox/-Dox
[16] = measured here: total cells with miR-34 induction, stronger effect = lower value
[17] = measured here: total cells without miR-34 induction
[18] = MELAS cybrid survival, CellTiter-Glo 48 h, stronger effect = higher value
[19] = Rieske KO mouse fibroblast survival, CellTiter-Glo 72 h

SMILES | nuclear beta-catenin stimulation ([1]; at 10 µM) | nuclear beta-catenin stimulation ([1]; stimulation, at 2 µM) | insulin secretion stimulation [2] | viability decrease [3] | tube area decrease [4] | GLP1 secretion stimulation [5] | inhibition of viability [6] | viability decrease (inhibition) [7] | viability decrease (inhibition) [8] | fold change [9, 14] | fold change [9, 15] | cell count [9, 16] | cell count [9, 17] | z-score [10, 18] | z-score [10, 19] | survival [11] | parasite load remaining [12] | viability [12] | fold change ([9]; stronger effect = lower value) | remaining NAD [13]
CC(C)NCC(O)c1ccccc1Cl (stereo unspecified) | -0.5% (inactive) | 0.8% | 11.3% (inactive) | -4.5% (inactive) | 8.9% (inactive) | 3.1% (inactive) | 0.8% (inactive) | 23.3% (inactive) | 9% (inactive) | 0.961 (inactive) | 0.533 | 8950 | 9320 | -0.27 (inactive) | -0.204 |  |  |  |  | 
O=C(NCNC(=O)NC1C(=O)NC(=O)N1CO)NC1C(=O)NC(=O)N1CO (stereo unspecified) | -1.7% (inactive) | 0.2% | 1.2% (inactive) | -3.4% (inactive) | -8.4% (inactive) | -0.8% (inactive) | -1.8% (inactive) | 3.1% (inactive) | 8.4% (inactive) |  | 0.72 | 9340 | 10200 | 0.818 (inactive) | 0.0717 | 33.2 (inactive) | 92.1% (inactive) | 79.2% | 0.914 (inactive) | 
CCCCCCC(=O)CCCCCC/C=C/C[C@@H](O)[C@H](O)[C@@](N)(CO)C(=O)O | -0.4% (inactive) | 1.7% | 1.7% (inactive) | -39.7% (inactive) | -16.8% (inactive) | -2.8% (inactive) | -29.4% (inactive) | 31.4% (inactive) | 9.9% (inactive) | 0.991 (inactive) | 0.843 | 5220 | 5270 |  |  |  |  |  |  | 
[N-]=[N+]=CC(=O)OC[C@H](N)C(=O)O | -2.7% (inactive) | -2.4% | -0.2% (inactive) | 50.2% (active) | 12.9% (inactive) | -1.4% (inactive) | 77.9% (active) | 104% (active) | 57.8% (active) |  |  |  |  |  |  |  |  |  |  | 10 nM (inactive)
CN(C)CCc1ccc(O)cc1 | -0.3% (inactive) | 1.5% | -0.4% (inactive) | 1.5% (inactive) | 4.1% (inactive) | 1.1% (inactive) | 4.7% (inactive) | 1.9% (inactive) | -0.4% (inactive) | 0.908 (inactive) | 0.849 | 9070 | 9990 | -0.277 (inactive) | 0.765 |  |  |  |  | 
O=C1OC2(c3cc(Br)c(O)cc3Oc3c2cc(Br)c(O)[c]3[Hg])c2ccccc21 (stereo unspecified) | 57.5% (active) | 3.4% | 7.2% (inactive) | 77.7% (active) | -234% (inactive) | -1.4% (inactive) | 52.1% (active) | 11.7% (inactive) | 38.2% (inactive) | 0.885 (inactive) | 1.08 | 9490 | 10700 | -0.831 (inactive) | 0.0245 |  | 65.8% (inactive) | 84.8% |  | 
CCC1(c2cccc(O)c2)CCCCN(C)C1 (stereo unspecified) | -0.6% (inactive) | -0.3% | 19.8% (inactive) | 10.8% (inactive) | -4.7% (inactive) | 1.4% (inactive) | -13.6% (inactive) | 57% (active) | 13.3% (inactive) |  | 0.54 and 0.493 | 8800 and 7600 | 9630 and 8210 | -0.204 (inactive) and -0.911 (inactive) | -0.179 and 0.197 | 2.75 (inactive) | 114% (inactive) | 77.7% | 0.914 (inactive) and 0.925 (inactive) | 
